Records with an inconclusive call do not appear. Values without a mark were called inactive. Calls of active or inactive are those of the source. Unless noted, the call rests on the fitted dose curve; in most records, active means well fitted curve in the direction sought with a large enough effect in the repeat runs; inconclusive means weak or mixed curves; inactive means no such curve, though single readings can be large; an effect the other way counts as inactive or inconclusive.

From PubChem BioAssay (Tox21) come the findings set out here.

Assay [1] is described as follows: qHTS assay to identify small molecule antagonists of the retinoid acid receptor (RAR) signaling pathway - cell viability counter screen (AID 1159551). Further: nearly all actives have a fitted effect of over 35% in size. An outline of the steps:
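C3RL4 cells were seeded overnight at 37 C, then treated with compounds plus 1 uM (final) retinol for 6 h at 37 C. Viability was read as ATP by CellTiter-Glo luminescence after 30 min at room temperature.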
In general terms: Quantitative high-throughput screening tests each substance at several concentrations.

Assay [2] can be described thus: qHTS assay to identify small molecule agonists of the retinoic acid receptor (RAR) signaling pathway (AID 1159553). Further: potency means the concentration at half of the fitted maximal effect. In short, it runs like this: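 C3RL4 cells carrying a RARE luciferase reporter were plated overnight at 37 C, then exposed to compounds in DMSO for 6 hr at 37 C and 5% CO2. Luminescence was read 30 min after luciferase reagent addition at room temperature.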

Assay [3] can be described thus: qHTS assay to identify small molecule antagonists of the estrogen related receptor (ERR) signaling pathway from Tox21 library - cell viability counter screen (AID 1224834). Further: nearly all actives have a fitted effect of over 30% in size. Further: potency means the concentration at half of the fitted maximal effect. An outline of the steps: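 ERR reporter cells were plated 6 h before compound addition, then exposed to test compounds in DMSO for 17.5 h at 37 C. Viability was read as CellTiter-Fluor fluorescence after a 30-minute incubation at 37 C.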

Assay [4] addresses Luciferin 4-monooxygenase (Photinus pyralis) (UniProt P08659). Nature of the assay: qHTS assay to identify small molecule inhibitors of firefly luciferase (AID 1224835). Further: series mostly up to about 120 µM; nearly all actives have a fitted effect of over 25% in size. An outline of the steps: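 Biochemical qHTS: compounds run as interplate titrations against purified firefly enzyme, with D-luciferin and ATP each at its KM concentration. Light output recorded by CCD imaging.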

Assay [5] can be described thus: qHTS assay to identify small molecule agonists of the constitutive androstane receptor (CAR) signaling pathway - cell viability counter screen (AID 1224836). Further: series mostly up to about 92 µM; nearly all actives have a fitted effect of over 45% in size. In short, it runs like this: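 Double-stable HepG2 hepatoma cells (hCAR plus CYP2B6-2.2kb) are treated for 23 h at 37 C with test compounds in 15-point concentration series. PK11195 at 0.75 uM final is co-added. Cell viability is quantified by CellTiter-Fluor.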

Assay [6] concerns the target Nuclear receptor subfamily 1 group I member 3 (Homo sapiens) (UniProt Q14994). Nature of the assay: qHTS assay to identify small molecule antagonists of the constitutive androstane receptor (CAR) signaling pathway (AID 1224838). Further: nearly all actives have a fitted effect of over 40% in size. Further: potency means the concentration at half of the fitted maximal effect. An outline of the steps: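 HepG2 cells stably co-transfected with hCAR and a CYP2B6-2.2kb luciferase reporter were seeded 4 h before compound addition at 15 concentrations. Cells were stimulated with 50 nM CITCO (final) for 24 h at 37 C; luciferase luminescence was then read.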

For assay [7] the target is unchanged. Nature of the assay: qHTS assay to identify small molecule agonists of the constitutive androstane receptor (CAR) signaling pathway (AID 1224839). Further: series mostly up to about 92 µM; nearly all actives have a fitted effect of over 15% in size. An outline of the steps:
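Readout: firefly luciferase luminescence via ONE-Glo. System: HepG2 double-stable for hCAR and CYP2B6-2.2kb. Conditions: 15-point compound titration, PK11195 at 0.75 uM final, 24 h incubation.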

Assay [8] is described as follows: qHTS assay to identify small molecule antagonists of the estrogen related receptor signaling pathway with the pleiotropic PPARgamma coactivator (PGC) from Tox21 10K library - cell viability counter screen (AID 1224840; active means well fitted cell-killing curve with a large enough effect in the repeat runs, not every such curve was filed as active; further: nearly all actives have a fitted effect of over 40% in size). In short, it runs like this: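 PGC/ERR cells were seeded at 2,000 cells/well and left 6 hours at 37 C/5% CO2 before pin-tool addition of compounds in DMSO. After 17.5 hours at 37 C, CellTiter-Fluor was added and fluorescence read 30 minutes later.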

Assay [9] can be described thus: qHTS assay to identify small molecule antagonists of the estrogen related receptor signaling pathway with the pleiotropic PPARgamma coactivator (PGC) from Tox21 10K library (AID 1224841; call rule not given here; further: actives are mostly falling curves and most rising ones were filed inactive; nearly all actives have a fitted effect of over 50% in size; further: potency means the concentration at half of the fitted maximal effect). In short, it runs like this:
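PGC/ERR reporter cells were seeded at 2,000 cells/well and held 6 hours at 37 C/5% CO2 before pin-tool addition of compounds in DMSO. After 18 hours at 37 C, One-Glo was added and luminescence read after 30 minutes at room temperature.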

The nature of assay [10]: qHTS assay to identify small molecule agonists of the estrogen related receptor signaling pathway with the pleiotropic PPARgamma coactivator (PGC) from Tox21 10K library (AID 1224842). Further: nearly all actives have a fitted effect of over 15% in size. In short, it runs like this:
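PGC/ERR reporter cell line, 2,000 cells per well, incubated 6 h at 37 C before 23 nL compound in DMSO was added. After 18 h at 37 C, One-Glo luminescence read following 30 min at room temperature.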

Assay [11] deals with Thyrotropin receptor (Homo sapiens) (UniProt P16473). Nature of the assay: qHTS assay to identify small molecule agonists of the thyroid stimulating hormone receptor (TSHR) signaling pathway (AID 1224843; calls by dose curve; further: nearly all actives have a fitted effect of over 45% in size). In short, it runs like this:
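Steps: seed 800 TSHR-HEK293 cells per well; add test compound and hold 30 min at ambient temperature; dispense cAMP-d2 then anti-cAMP cryptate; incubate 1 h at ambient; measure fluorescence intensity.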

The nature of assay [12]: qHTS assay to identify small molecule antagonists of the constitutive androstane receptor (CAR) signaling pathway - cell viability counter screen (AID 1224837). Further: series mostly up to about 92 µM; nearly all actives have a fitted effect of over 45% in size. In short, it runs like this:
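HepG2 cells stably expressing hCAR and a CYP2B6-2.2kb reporter were plated and pre-incubated 4 hr at 37 C/5% CO2, then given compounds at 15 concentrations plus 50 nM CITCO (final). After 23 hr, viability was read by CellTiter-Fluor fluorescence.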

Assay [13] in a line: qHTS assay to identify small molecule antagonists of the retinoic acid receptor (RAR) signaling pathway (AID 1159552; further: nearly all actives have a fitted effect of over 50% in size). An outline of the steps:
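Antagonism of retinol-induced RARE reporter activity was measured in C3RL4 cells. Exposure to compounds and 1 uM final retinol lasted 6 hr at 37 C, with luminescence as endpoint.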

Nuclear receptor subfamily 1 group I member 3 (Homo sapiens), sequence (Q14994 whole entry, looked up): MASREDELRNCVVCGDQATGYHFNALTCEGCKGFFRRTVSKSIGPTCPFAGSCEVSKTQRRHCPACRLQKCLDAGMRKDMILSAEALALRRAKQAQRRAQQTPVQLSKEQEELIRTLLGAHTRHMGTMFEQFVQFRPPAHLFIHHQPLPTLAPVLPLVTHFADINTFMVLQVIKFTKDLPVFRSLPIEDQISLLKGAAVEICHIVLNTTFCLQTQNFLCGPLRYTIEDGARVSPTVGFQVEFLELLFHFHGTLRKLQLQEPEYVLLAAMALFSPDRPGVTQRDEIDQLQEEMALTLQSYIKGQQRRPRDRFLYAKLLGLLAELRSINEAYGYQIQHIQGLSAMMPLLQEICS
Thyrotropin receptor (Homo sapiens), sequence (P16473 whole entry, looked up): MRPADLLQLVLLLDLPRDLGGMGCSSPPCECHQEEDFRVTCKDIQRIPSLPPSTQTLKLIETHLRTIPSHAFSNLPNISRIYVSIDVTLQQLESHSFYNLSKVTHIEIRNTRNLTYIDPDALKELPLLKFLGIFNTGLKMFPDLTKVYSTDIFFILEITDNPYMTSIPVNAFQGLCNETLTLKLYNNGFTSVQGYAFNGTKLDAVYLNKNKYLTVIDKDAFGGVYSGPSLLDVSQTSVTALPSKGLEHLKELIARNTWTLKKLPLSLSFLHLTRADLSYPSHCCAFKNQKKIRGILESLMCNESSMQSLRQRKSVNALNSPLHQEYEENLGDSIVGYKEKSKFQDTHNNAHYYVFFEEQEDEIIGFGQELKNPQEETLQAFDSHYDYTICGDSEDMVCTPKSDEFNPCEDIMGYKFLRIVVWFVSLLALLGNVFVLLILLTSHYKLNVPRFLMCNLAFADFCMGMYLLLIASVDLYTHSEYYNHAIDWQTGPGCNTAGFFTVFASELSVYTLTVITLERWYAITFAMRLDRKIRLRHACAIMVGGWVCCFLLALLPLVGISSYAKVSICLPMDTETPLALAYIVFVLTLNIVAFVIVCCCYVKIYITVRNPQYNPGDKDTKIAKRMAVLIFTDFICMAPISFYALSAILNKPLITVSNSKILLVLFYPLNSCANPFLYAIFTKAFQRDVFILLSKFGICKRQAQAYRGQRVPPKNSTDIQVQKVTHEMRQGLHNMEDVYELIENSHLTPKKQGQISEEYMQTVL
Luciferin 4-monooxygenase (Photinus pyralis), sequence (P08659 whole entry, looked up): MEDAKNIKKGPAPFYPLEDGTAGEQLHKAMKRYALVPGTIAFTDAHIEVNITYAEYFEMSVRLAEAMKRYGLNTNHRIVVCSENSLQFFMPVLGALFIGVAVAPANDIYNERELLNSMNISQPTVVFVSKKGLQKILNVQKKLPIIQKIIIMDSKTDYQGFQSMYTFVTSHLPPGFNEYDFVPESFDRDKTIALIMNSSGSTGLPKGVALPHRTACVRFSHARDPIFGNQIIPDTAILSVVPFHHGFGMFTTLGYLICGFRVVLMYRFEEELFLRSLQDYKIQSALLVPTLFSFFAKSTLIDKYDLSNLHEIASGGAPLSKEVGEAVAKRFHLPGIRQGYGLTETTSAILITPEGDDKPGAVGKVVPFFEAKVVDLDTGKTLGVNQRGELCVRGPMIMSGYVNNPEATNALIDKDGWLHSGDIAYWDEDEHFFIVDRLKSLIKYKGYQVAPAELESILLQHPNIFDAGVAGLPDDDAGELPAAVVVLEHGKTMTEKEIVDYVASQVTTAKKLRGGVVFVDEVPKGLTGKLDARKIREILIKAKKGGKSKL

In the case of `CCC(=O)OC(C)(C)C1CC=C(C)CC1` (stereo not drawn), the Potency entry in [1], in assay [2], in assay [3], in assay [4], in assay [5] and in [6] was “inactive” throughout. Moreover, the Potency result in [7], in assay [8], in [9], in assay [10] and in assay [11] was “inactive” throughout.
On to `CC[C@H](C)[C@H](N)C(=O)O`, for which the Potency entry in [1], in [3], in assay [4], in [5], in [12] and in [6] was “inactive” throughout. In addition, the Potency entry in assay [7], in [8], in assay [9] and in assay [10] was “inactive” throughout.
On to `S=C(S)NCCNC(=S)S`, for which the Potency entry in assay [1], in assay [3], in assay [4], in assay [5], in [12] and in [8] was “inactive” in each case. Also, in [11], the Potency result was “inactive”.
Regarding `COc1ccccc1OC(=O)Oc1ccccc1OC`, the Potency result in assay [1], in [3], in assay [4], in assay [5], in assay [12] and in assay [6] was “inactive” in each case. The Potency result in assay [7], in [8] and in [11] was “inactive” throughout.
`O=c1[nH]cnc2ccccc12`: the Potency entry in assay [13], in [2], in assay [3], in assay [4], in assay [5] and in [12] was “inactive” each time. Moreover, in [11], the Potency result is “inactive”.
With `CC(=O)OC/C=C/c1ccccc1`, the Potency result in [1], in assay [3], in [4], in assay [5], in [12] and in assay [6] was “inactive” each time. Also, the Potency entry in [7], in assay [9], in assay [10] and in assay [11] was “inactive” each time.
Regarding `COC(=O)C(C)=O`, the Potency result in assay [1], in [4], in assay [5], in [12], in assay [6] and in assay [7] was “inactive” throughout. In addition, the Potency result in [8], in [9] and in [10] was “inactive” in each case.
As to `CCCOc1ccc2nc(NC(=O)OC)[nH]c2c1`, the Potency entry in assay [2], in assay [4], in [5], in assay [12] and in [7] was “inactive” each time.
For `O=C=NC1CCC(CC2CCC(N=C=O)CC2)CC1` (stereo not drawn), the Potency entry in [1], in assay [3], in assay [4], in assay [5], in assay [12] and in assay [6] was “inactive” each time. Also, the Potency entry in assay [7] and in assay [11] was “inactive” in each case.
With `CNCC[C@@H](Oc1ccccc1C)c1ccccc1`, the Potency entry in assay [1], in [2], in [4], in [5], in assay [12] and in assay [7] was “inactive” each time. Also, the Potency entry in assay [8] and in [10] was “inactive” throughout.
Take `Oc1ccc(O)c2c(O)cccc12`: the Potency result in [1], in [2], in assay [4], in assay [5], in assay [12] and in [6] was “inactive” throughout. Further, the Potency result in [7], in assay [8], in assay [9] and in assay [10] was “inactive” in each case.
As for `Nc1nc(N)c2nc(CNc3ccc(C(=O)N[C@@H](CCC(=O)O)C(=O)O)cc3)cnc2n1`, the Potency result in assay [1], in assay [2], in [3], in assay [4], in [5] and in [7] was “inactive” in each case. For the same compound, the Potency result in assay [8], in assay [10] and in assay [11] was “inactive” in each case. For the same compound, the Potency in assay [6] is 0.0404 µM (active); in [9] it was 0.114 µM (active).
With `CCCCOc1ccc(CC(=O)NO)cc1`, the Potency entry in assay [1], in assay [4], in [6], in assay [7] and in [8] was “inactive” in each case. Besides, the Potency in assay [2] was 29.8 µM (active).
With `CC1=CCC(C(C)C)C=C1` (stereo not drawn), the Potency entry in [1], in assay [4], in assay [5], in [12], in assay [6] and in assay [7] was “inactive” each time. Further, in [8], the Potency result was “inactive”.
With `C=CC[N+]1([C@H]2C[C@H]3[C@@H]4CC[C@H]5C[C@H](OC(C)=O)[C@@H](N6CCCCC6)C[C@]5(C)[C@H]4CC[C@]3(C)[C@H]2OC(=O)CC)CCCCC1`, the Potency entry in assay [1], in assay [2], in assay [4], in [6], in assay [7] and in assay [8] was “inactive” in each case. The Potency entry in assay [10] and in assay [11] was “inactive” throughout.
For the compound `CC(C)(C)c1cc(O)c(C(C)(C)C)cc1O`, the Potency entry in [1], in assay [4], in [10] and in assay [11] was “inactive” throughout. Also, the Potency in [3] was 48.6 µM (active).
With `CCCCOCCOCCOCCOCCO`, the Potency result in assay [1], in [3], in [4], in assay [5], in assay [12] and in [11] was “inactive” each time.
`CCCCc1cc2ccccc2c(OCCN(C)C)n1`: the Potency entry in assay [1], in assay [2], in assay [4], in assay [5], in assay [12] and in [8] was “inactive” in each case. Further, the Potency result in [11] was “inactive”.
Regarding `CCCCC(CC)COCCCN` (stereo not drawn), the Potency entry in assay [1], in assay [2], in [3], in assay [4], in assay [5] and in assay [10] was “inactive” each time. The Potency entry in assay [11] was “inactive”.
As to `CCOC(=O)C1=NN(c2ccccc2)C(=O)C1`, the Potency result in assay [1], in [2], in [3], in assay [4], in assay [12] and in assay [8] was “inactive” each time. Further, the Potency result in [11] was “inactive”.
